Results as given in PubChem BioAssay (NCATS).
Results filed as inconclusive are left out. A call without a number means that no potency is given here. Active and inactive are the calls of the source. Calls follow the shape of the dose curve; as a rule, active = well fitted inhibition curve with a large enough effect; inconclusive = small, poorly fitted or top-dose-only effect; inactive = no such curve, though single readings can be large or run the other way.

These molecules were tested against Retinal dehydrogenase 2 (Homo sapiens) (UniProt O94788) (assay: qHTS for Inhibitors of the Aldehyde Dehydrogenase Family (ALDH1A2) Confirmation screens (AID 2061314; also: nearly all actives have a fitted effect of over 65% in size; also: potency is read from the fitted curve at half-maximal effect)). Conditions: ALDH1A2 enzyme inhibition qHTS confirmation; series mostly up to 45.9 µM.

Row | Structure (SMILES) | Potency
1 | Cc1ccc(-c2ccc(=O)n(CC(=O)N(C)C(C)c3ccco3)c2)cc1 (configuration not stated) | 2.01 µM (active)
2 | Cc1ccc(S(=O)(=O)c2ncccc2[N+](=O)[O-])cc1 | 0.449 µM (active)
3 | CC(=O)NC(c1ccco1)c1cc(Cl)c2ccc(Cl)nc2c1O (configuration not stated) | 6.34 µM (active)
4 | c1nc(NCC2CCCCO2)c2cc(-c3ccc4c(c3)OCO4)ccc2n1 (configuration not stated) | 22.5 µM (active)
5 | NC(=O)C1CCN(c2nc(-c3ccc(N4CCCCC4)nc3)cs2)CC1 | 12.7 µM (active)
6 | Cc1c(C(=O)OCC2CC2)[nH]c2c1C(=O)CC(c1ccco1)C2 (configuration not stated) | 8.96 µM (active)
7 | Cc1ccc(NS(=O)(=O)c2ccc3c(c2)C(Cl)(Cl)C(=O)N3)cc1C | 3.18 µM (active)
8 | N#Cc1c(-c2ccc(Cl)cc2)no[n+]1[O-] | 10.1 µM (active)
9 | CS(=O)(=O)N1CCN(c2nc(-c3ccc(Br)cc3)cs2)CC1 | inactive
10 | CC(=O)Nc1sc2c(c1-c1nc3ccccc3s1)CCN(C(C)C)C2 | 28.3 µM (active)
11 | O=C1c2ccccc2NC(c2ccc(-c3ccc(C(F)(F)F)cc3)o2)N1O (configuration not stated) | 22.5 µM (active)
12 | O=C(Nc1ncc(Cc2ccc(C(F)(F)F)cc2)s1)c1ccc(-c2ccc([N+](=O)[O-])cc2)o1 | 22.5 µM (active)
13 | CCOc1ccc(NC(=O)NCC2CCCN2c2ccc(OC)cc2)cc1 (configuration not stated) | 14.2 µM (active)
14 | c1nc(NCC2CCCOC2)c2cc(-c3ccc4c(c3)OCO4)ccc2n1 (configuration not stated) | 11.3 µM (active)
15 | Cc1ccc(CNc2ccc(N3CCOCC3)cc2)cc1 | 11.3 µM (active)
16 | COc1ccc(C2=Nn3c(nnc3-c3ccc(OC)cc3OC)SC2)cc1 | inactive
17 | O=S(=O)(Nc1nccs1)c1ccc(Nc2nc(-c3ccc(F)cc3)cs2)cc1 | 14.2 µM (active)
18 | CC(=O)Nc1ccc(-c2csc(N3CCC(C(N)=O)CC3)n2)cc1 | 22.5 µM (active)

The molecules below were run against Retinaldehyde dehydrogenase 3 (Homo sapiens) (UniProt P47895) (assay: qHTS for Inhibitors of the Aldehyde Dehydrogenase Family (ALDH1A3) Primary screen (AID 2061315)). Conditions: ALDH inhibition qHTS; series mostly up to 56 µM.

Row | Structure (SMILES) | Potency
19 | CCOC(=O)[C@@H](N)Cc1ccc(-c2cc(O[C@H](c3ccc(Cl)cc3-n3ccc(C)n3)C(F)(F)F)nc(N)n2)cc1 | inactive
20 | Cc1ccc(-c2ccc(=O)n(CC(=O)N(C)C(C)c3ccco3)c2)cc1 (configuration not stated) | inactive
21 | O=C(Nc1cn[nH]c1-c1nc2ccc(CN3CCOCC3)cc2[nH]1)NC1CC1 | inactive
22 | CCCC1(CCC)CCC2(CCN(CCCN(CC)CC)C2)CC1 | inactive
23 | COCCOC(=O)C1=C(C)NC2=C(C(=O)CC(c3ccccc3OC)C2)C1c1cccc(O)c1 (configuration not stated) | inactive
24 | O=C(N[C@H]1CCC[C@H](CO)C1)C1CCN(c2nc3cc(Cl)c(-c4ccc(Cl)cc4)cc3o2)CC1 | inactive
25 | N#Cc1ccc(COC[C@H]2O[C@@H](n3c(NCc4ccc(Cl)c(Cl)c4)nc4c(N)ncnc43)[C@H](O)[C@@H]2O)cc1 | inactive
26 | c1ccc(Cn2c(-c3ccc(OCC(C4CCNCC4)n4c(-c5ccccc5)nc5ccccc54)cc3)nc3ccccc32)cc1 (configuration not stated) | inactive
27 | Cn1ncc(Cl)c1-c1cc(C(=O)NC(CN)Cc2ccc(F)c(F)c2)oc1Cl (configuration not stated) | inactive
28 | CON(C)C(=O)N1N=C(c2cc(F)ccc2F)S[C@@]1(CCCN)c1ccccc1 | inactive
29 | c1nc(NCC2CCCCO2)c2cc(-c3ccc4c(c3)OCO4)ccc2n1 (configuration not stated) | inactive
30 | NC(=O)C1CCN(c2nc(-c3ccc(N4CCCCC4)nc3)cs2)CC1 | inactive
31 | Cc1cnc(Nc2ccc(CN3CCOCC3)cc2)nc1Nc1cccc(S(=O)(=O)NC(C)(C)C)c1 | inactive
32 | Cc1c(C(=O)OCC2CC2)[nH]c2c1C(=O)CC(c1ccco1)C2 (configuration not stated) | inactive
33 | OCCNC1CCCc2c1[nH]c1ccc(-c3ccccc3)cc21 (configuration not stated) | inactive
34 | CCC(=O)NS(=O)(=O)c1ccc(-c2c(-c3ccccc3)noc2C)cc1 | inactive
35 | Cc1ccc(NS(=O)(=O)c2ccc3c(c2)C(Cl)(Cl)C(=O)N3)cc1C | inactive
36 | N#Cc1c(-c2ccc(Cl)cc2)no[n+]1[O-] | inactive
37 | O=C(c1ccc(F)c(F)c1Nc1ccc(I)cc1F)N1CC(O)([C@@H]2CCCCN2)C1 | inactive
38 | CS(=O)(=O)N1CCN(c2nc(-c3ccc(Br)cc3)cs2)CC1 | inactive
39 | CC(=O)Nc1sc2c(c1-c1nc3ccccc3s1)CCN(C(C)C)C2 | inactive
40 | O=C1c2ccccc2NC(c2ccc(-c3ccc(C(F)(F)F)cc3)o2)N1O (configuration not stated) | inactive
41 | CNCc1ccc(C)c(NC(=O)c2ccc(Nc3nc(-c4ccccc4)c4ccccc4n3)cc2)c1 | inactive
42 | O=C(Nc1ncc(Cc2ccc(C(F)(F)F)cc2)s1)c1ccc(-c2ccc([N+](=O)[O-])cc2)o1 | inactive
